For test [1] the following is noted: Ebola virus entry assay, green fluorescence channel.
For test [2] the following is noted: Ebola virus entry assay, blue channel fluorescence.
For test [3] the following is noted: Ebola virus entry assay, ratio channel.
For test [4] the following is noted: Ebola virus entry assay, green channel fluorescence.
For test [5] the following is noted: Ebola virus entry assay, reporter ratio channel; Channel type: primary.
The conditions of test [6]: Ebola virus entry assay, blue channel (ratio component).

efficacy, outcome and AC50 data for 28 compounds are collected here from PubChem BioAssay (NCATS).

Each structure is given as a SMILES string. Values without a mark were called inactive. For part of these data: Potency and affinity values are given separately. Activity calls are given as the source filed them. No rule for the calls is given here. Peptide text beside a SMILES is read from it.
For efficacy in this document: 0% is about no effect.

Consider `CNc1c2c(nn1C)CCCC2`, for which the efficacy in test [1] is -13.1%. In addition, the result in test [2], in test [3], in test [4], in test [5] and in test [6] was inactive.
Regarding `C=C1C[C@H]2[C@@H]3C=C(C)C4=CC(=O)CC[C@]4(C)[C@H]3CC[C@]2(C)[C@@]1(OC(C)=O)C(C)=O`, in test [1], the efficacy was -35.6%. The result in test [2], in test [3], in test [4], in test [5] and in test [6] was inactive.
What is called AC50 is the midpoint of the concentration-response curve, whichever way the signal moves. For the compound `Cn1cc(C(=O)[C@@H]2CCc3nc[nH]c3C2)c2ccccc21`, in test [1], the efficacy is 15.9%. Also, the call in test [2], in test [3], in test [4] and in test [6] was inactive. Moreover, the AC50 in test [5] was 39.8 µM (active).
On to `COc1ccc2cc(C=O)ccc2c1`, for which the efficacy in test [1] was -11.5%. The compound was called inactive in test [2], in test [3], in test [4], in test [5] and in test [6].
For `CC(=O)N[C@@H](CO)C(=O)N[C@@H](CC(=O)O)C(=O)N[C@@H](CCCCN)C(=O)N1CCC[C@H]1C(=O)O` (Ac-SDKP-OH), in test [1], the efficacy is 17.5%. Further, the compound was called inactive in test [2], in test [3], in test [4], in test [5] and in test [6].
For `CC(COc1ccccc1)NC(C)C(O)c1ccc(O)cc1` (stereo not drawn), the efficacy in test [1] was -32.1%. Moreover, the result in test [2], in test [3], in test [4], in test [5] and in test [6] was inactive.
With `CN(C)CCC(c1ccccc1)c1ccccn1` (stereo not drawn), the efficacy in test [1] was 12.6%. Also, the call in test [2], in test [3], in test [4], in test [5] and in test [6] was inactive.
For the compound `COc1ccc(C(Cl)=C(c2ccc(OC)cc2)c2ccc(OC)cc2)cc1`, the efficacy in test [1] is 25.3%. In addition, the result in test [2], in test [3], in test [4], in test [5] and in test [6] was inactive.
In the case of `NS(=O)(=O)c1cc2c(cc1Cl)NCNS2(=O)=O`, in test [1], the efficacy was 14.8%. The compound was called inactive in test [2], in test [3], in test [4], in test [5] and in test [6].
On to `CCCCCCCCCCCCCCC[C@H](O)[C@@H](N)CO`, for which the efficacy in test [1] was 25.9%. In addition, the call in test [2], in test [3], in test [4], in test [5] and in test [6] was inactive.
Take `C[N+](C)(C)CCOC(=O)CCC(=O)OCC[N+](C)(C)C`: the efficacy in test [1] was 18.3%. The outcome in test [2], in test [3], in test [4], in test [5] and in test [6] was inactive.
Turning to `O=C(NCCCN1CCOCC1)c1ccc(Cl)cc1`, in test [1], the efficacy is -12.2%. For the same compound, the result in test [2], in test [3], in test [4], in test [5] and in test [6] was inactive.
On to `C[C@H]1C(=O)O[C@@H]2CCN3CC=C(COC(=O)[C@](C)(O)[C@]1(C)O)[C@H]23`, for which the efficacy in test [1] is 7.51%. For the same compound, the call in test [2], in test [3], in test [4], in test [5] and in test [6] was inactive.
As to `C/C=C(/C(=C/C)c1ccc(OC(C)=O)cc1)c1ccc(OC(C)=O)cc1`, the efficacy in test [1] is 15.4%. Further, the outcome in test [2], in test [3], in test [4], in test [5] and in test [6] was inactive.
Take `CC1(C)[C@@H]2CC[C@@]1(C)C(=O)C2`: the efficacy in test [1] was 9.79%. For the same compound, the outcome in test [2], in test [3], in test [4], in test [5] and in test [6] was inactive.
As for `CN(C)C(=O)Oc1cccc([N+](C)(C)C)c1`, the efficacy in test [1] is -10.1%. In addition, the compound was called inactive in test [2], in test [3], in test [4], in test [5] and in test [6].
As for `O=C(O)Cn1c(C(=O)Nc2nc(-c3ccccc3Cl)cs2)cc2ccccc21`, in test [1], the efficacy is -23.1%. The compound was called inactive in test [2], in test [3], in test [4], in test [5] and in test [6].
Turning to `O=C(O)CCC(=O)c1ccc(-c2ccccc2)cc1`, in test [1], the efficacy is 17.7%. Also, the outcome in test [2], in test [3], in test [4], in test [5] and in test [6] was inactive.
On to `OCC(O)CN1CCN(c2ccccc2)CC1` (stereo not drawn), for which the efficacy in test [1] is 24.6%. The result in test [2], in test [3], in test [4], in test [5] and in test [6] was inactive.
As for `Nc1ccc(S(=O)(=O)Nc2cnc3ccccc3n2)cc1`, the efficacy in test [1] is -10.5%. The compound was called inactive in test [2], in test [3], in test [4], in test [5] and in test [6].
Take `CC(=O)N1C[C@H](O)C[C@H]1C(=O)O`: the efficacy in test [1] is 24.5%. Also, the compound was classed as inactive in test [2], in test [3], in test [4], in test [5] and in test [6].
With `CCOc1ccccc1C(N)=O`, the efficacy in test [1] is -14.9%. Further, the compound was called inactive in test [2], in test [3], in test [4], in test [5] and in test [6].
In the case of `N[C@@H](CSSC[C@H](N)C(=O)O)C(=O)O`, in test [1], the efficacy was -14.5%. Moreover, the outcome in test [2], in test [3], in test [4], in test [5] and in test [6] was inactive.
Regarding `Nc1ccccc1C(=O)OCC(O)CO` (stereo not drawn), in test [1], the efficacy was -15.8%. Moreover, the compound was called inactive in test [2], in test [3], in test [4], in test [5] and in test [6].
`C/C(=C(\CCOP(=O)(O)O)SC(=O)c1ccccc1)N(C=O)Cc1cnc(C)nc1N`: the efficacy in test [1] was -17.4%. Besides, the result in test [2], in test [3], in test [4], in test [5] and in test [6] was inactive.
As to `CCc1cccc2c3c([nH]c12)C(CC)(CC(=O)O)OCC3` (stereo not drawn), in test [1], the efficacy was 8.5%. In addition, the call in test [2], in test [3], in test [4], in test [5] and in test [6] was inactive.
`O=C1N(c2ccccc2)c2ccccc2C1(Cc1ccncc1)Cc1ccncc1`: the efficacy in test [1] is 21.1%. For the same compound, the compound was classed as inactive in test [2], in test [3], in test [4], in test [5] and in test [6].
Turning to `Cc1sccc1Br`, the efficacy in test [1] is -12.3%. Besides, the call in test [2], in test [3], in test [4], in test [5] and in test [6] was inactive.
